This note sets out measurements from PubChem BioAssay (EPA / NIEHS).

Results filed as inconclusive are left out. Calls of active or inactive are those of the source. Rule for the calls: active = hit-call score of the fitted dose curve at least 0.9, where 1 is the maximum; inconclusive = response in the unintended direction; inactive = score below 0.9.

In assay [1] the target is rat Corticotropin Releasing Factor Receptor (CRF), Crhr1 (gene 58959) (UniProt P35353). Briefly: NVS_GPCR_rCRF: NovaScreen (NVS) G Protein-Coupled Receptor Assay for rat Corticotropin Releasing Factor Receptor (CRF) (AID 2283300). Put shortly: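 Single-concentration (25 uM, duplicate) radioligand binding on rat cortical membrane preparations, counted by scintillation after 2 h. Activity scored as signal loss relative to DMSO negative control.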

In a further assay the target is Adra2b (gene 24174) (UniProt P19328). Briefly: NVS_GPCR_rmAdra2B: NovaScreen (NVS) G Protein-Coupled Receptor Assay for hybird cells Adrenergic, Alpha 2B Receptor (Adra2B) (AID 2283306). Put shortly:
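Compounds screened first at 25 uM in duplicate, with actives followed up in concentration-response; specific radioligand displacement from hybrid neuroglioma/blastoma cell membrane preparations measured by filter scintillation counting after 1 h, normalized to DMSO.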

Assay [2] addresses human Neonicotinoid receptor (NNR), CHRNA2 (gene 1135) (UniProt Q15822). Briefly: NVS_LGIC_hNNR_NBungSens: NovaScreen (NVS) Ligand-Gated Ion Channel Assay for human Neonicotinoid receptor (NNR) (AID 2283313). Put shortly:
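Compounds first screened in duplicate at 25 uM, then actives re-tested in single-replicate dose series up to 50 uM. Binding measured as displacement of specific radioligand from neuroblastoma membrane receptors after 2 h, scintillation read on filters.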

Assay [3] deals with rat Neonicotinoid receptor (NNR), Chrna7 (gene 25302) (UniProt Q05941). Briefly: NVS_LGIC_rNNR_BungSens: NovaScreen (NVS) Ligand-Gated Ion Channel Assay for rat Neonicotinoid receptor (NNR) (AID 2283315). The method in brief:
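Rat cortical membrane preparation incubated 2.5 h with tritiated or iodinated radioligand and test chemical. Bound radioactivity was filtered and counted by scintillation, and displacement was analysed against DMSO.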

The target in assay [4] is bovine Gamma-Aminobutyric Acid Type A Receptor BDZ, alpha 1 site (GABARa1), GABRA1 (gene 780973) (UniProt P08219). Briefly: NVS_LGIC_bGABARa1: NovaScreen (NVS) Ligand-Gated Ion Channel Assay for bovine Gamma-Aminobutyric Acid Type A Receptor BDZ, alpha 1 site (GABARa1) (AID 2283321). Put shortly: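 Bovine cortex membrane preparation, benzodiazepine site on GABA-A alpha1; specific radioligand displacement read after 0.75 h by filtration and scintillation. Screen at 25 uM, then singleton titrations up to 50 uM; DMSO baseline.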

In assay [5] the target is rat Gamma-Aminobutyric Acid Type B Receptor (GABBR), Gabbr1 (gene 81657) (UniProt Q9Z0U4). Briefly: NVS_GPCR_rGABBR: NovaScreen (NVS) G Protein-Coupled Receptor Assay for rat Gamma-Aminobutyric Acid Type B Receptor (GABBR) (AID 2283301). The method in brief: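 Rat cortical membrane preparation, competitive radioligand binding for 1 h with filtration and scintillation readout. Actives from duplicate single-point 25 uM screening proceeded to concentration series with 50 uM top concentration.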

For assay [6], the target named is rat Neurokinin-1 Receptor (NK1), Tacr1 (gene 24807) (UniProt P14600). Briefly: NVS_GPCR_rNK1: NovaScreen (NVS) G Protein-Coupled Receptor Assay for rat Neurokinin-1 Receptor (NK1) (AID 2283309). The method in brief: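 Competitive radioligand binding to NK1 in rat submaxillary membranes, 1 h incubation, filtration and scintillation read-out. Compounds first screened at 25 uM in duplicate, then concentration-response for actives; signal loss relative to DMSO.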

Assay [7] concerns the target Sodium channel protein type 1 subunit alpha (Rattus norvegicus) (UniProt P04774). Briefly: NVS_IC_rNaCh_site2: NovaScreen (NVS) Ion Channel Assay for rat Sodium Channel, Site 2 (NaCh) (AID 2283322).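 Note: hit means loss of radioligand binding signal relative to DMSO so AC50 marks displacement.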 The method in brief:
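Initial duplicate single-point testing at 25 uM, followed by concentration-response runs for actives. Binding of radioligand to rat forebrain membranes quantified after 1 h via filter-based radiodetection.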

A further assay deals with NCBI gene 24521. Briefly: NVS_IC_rKATPCh: NovaScreen (NVS) Ion Channel Assay for rat Potassium Channel, ATP-Sensitive (KATPCh) (AID 2283319). Put shortly: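 Primary duplicate screen at 25 uM, then singleton concentration series to 50 uM maximum, in a rat cortex membrane radioligand displacement assay. Binding measured by filtration and scintillation 2 h post-dose; DMSO baseline.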

Assay [8] deals with rat Opioid Receptor, Non-selective Sodium (Na+) Binding, Oprm1 (gene 25601) (UniProt P33535). Briefly: NVS_GPCR_rOpiate_NonSelectiveNa: NovaScreen (NVS) G Protein-Coupled Receptor Assay for rat Opioid Receptor, Non-selective Sodium (Na+) Binding (AID 2283311). The method in brief:
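Filtration radioligand binding on rat forebrain membrane preparations, read 1.5 h after dosing. Single-concentration 25 µM primary screen in duplicate, followed by singleton concentration series to 50 µM max for actives; DMSO baseline.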

Assay [9] has as its target rat Somatostatin Receptor (SST), Sstr1 (gene 25033) (UniProt P28646). Briefly: NVS_GPCR_rSST: NovaScreen (NVS) G Protein-Coupled Receptor Assay for rat Somatostatin Receptor (SST) (AID 2283314). The method in brief: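 Single-concentration duplicate screen (25 uM), then concentration-response up to 50 uM for chemicals passing a threshold such as 30% inhibition. Membranes came from rat forebrain. Binding was measured 1 h post-dose by filter radiodetection and scintillation, relative to DMSO.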

The target in assay [10] is rat Opioid Receptor, Non-selective Binding, Oprm1 (gene 25601) (UniProt P33535). Briefly: NVS_GPCR_rOpiate_NonSelective: NovaScreen (NVS) G Protein-Coupled Receptor Assay for rat Opioid Receptor, Non-selective Binding (AID 2283318). Put shortly:
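Filter-based radioligand displacement using rat forebrain membrane preparations, measured 1.5 h post-dosing. Single-concentration duplicate screen at 25 uM, follow-up in concentration series; activity taken as signal loss relative to DMSO.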

The target of assay [11] is rat Histamine Receptor (H3), Hrh3 (gene 85268) (UniProt Q9QYN8). Briefly: NVS_GPCR_rH3: NovaScreen (NVS) G Protein-Coupled Receptor Assay for rat Histamine Receptor (H3) (AID 2283303). The method in brief: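 Filter-binding radioligand competition on rat forebrain membranes, 1 h incubation; compounds screened at 25 µM in duplicate and followed in concentration series to 50 µM, loss of bound signal vs DMSO.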

The nature of assay [12]: NVS_IC_rCaDHPRCh_L: NovaScreen (NVS) Ion Channel Assay for rat Calcium Channel, Type L, Dihydropyridine Site (CaDHPRCh_L) (AID 2283320). The method in brief:
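Rat cortex membrane preparation; dihydropyridine-site radioligand displacement read 1 h post-dose by filtration and scintillation. Primary single-point screen 25 uM in duplicate, then concentration series to 50 uM maximum; DMSO as negative control.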

Assay [13] deals with rat Glutamate Metabotropic Receptor 5 (MGluR5), Grm5 (gene 24418) (UniProt P31424). Briefly: NVS_GPCR_rmMGluR5: NovaScreen (NVS) G Protein-Coupled Receptor Assay for rat Glutamate Metabotropic Receptor 5 (MGluR5) (AID 2283307). The method in brief: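 Compounds first screened in duplicate at 25 uM, then in concentration series up to 50 uM if over threshold. Radioligand displacement on rat whole-brain membranes, filtration and scintillation counting after 1.5 h; binding loss relative to DMSO.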

Assay [14] addresses Voltage-dependent N-type calcium channel subunit alpha-1B (Rattus norvegicus) (UniProt Q02294). Briefly: NVS_IC_rCaChN: NovaScreen (NVS) Ion Channel Assay for rat Calcium Channel, Type N (CaChN) (AID 2283317).

Chain of Adra2b (gene 24174) (P19328 whole entry, looked up): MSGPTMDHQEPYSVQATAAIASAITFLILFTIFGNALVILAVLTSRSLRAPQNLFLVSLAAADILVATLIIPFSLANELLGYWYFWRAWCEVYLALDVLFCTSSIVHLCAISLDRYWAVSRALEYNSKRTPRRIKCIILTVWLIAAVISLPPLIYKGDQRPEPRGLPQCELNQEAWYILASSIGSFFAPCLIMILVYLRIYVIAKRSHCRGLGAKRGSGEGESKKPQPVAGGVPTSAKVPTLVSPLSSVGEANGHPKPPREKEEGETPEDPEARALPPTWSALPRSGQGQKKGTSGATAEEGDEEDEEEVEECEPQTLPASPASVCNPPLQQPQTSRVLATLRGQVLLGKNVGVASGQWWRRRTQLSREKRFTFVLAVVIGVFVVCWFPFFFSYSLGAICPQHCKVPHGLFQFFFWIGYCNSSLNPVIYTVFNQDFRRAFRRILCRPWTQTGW
Chain of rat Opioid Receptor, Non-selective Binding, Oprm1 (gene 25601) (P33535 whole entry, looked up): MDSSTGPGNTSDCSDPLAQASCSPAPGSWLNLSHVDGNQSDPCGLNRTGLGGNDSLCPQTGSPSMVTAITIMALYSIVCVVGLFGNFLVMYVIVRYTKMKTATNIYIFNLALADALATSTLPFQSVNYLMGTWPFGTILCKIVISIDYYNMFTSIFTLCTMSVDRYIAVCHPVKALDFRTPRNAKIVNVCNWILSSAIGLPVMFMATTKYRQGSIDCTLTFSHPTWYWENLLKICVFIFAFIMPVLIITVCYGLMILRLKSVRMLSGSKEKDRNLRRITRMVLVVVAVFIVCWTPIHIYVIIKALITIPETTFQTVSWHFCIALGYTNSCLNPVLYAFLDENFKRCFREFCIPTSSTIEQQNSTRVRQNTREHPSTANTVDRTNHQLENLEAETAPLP
Chain of human Neonicotinoid receptor (NNR), CHRNA2 (gene 1135) (Q15822 whole entry, looked up): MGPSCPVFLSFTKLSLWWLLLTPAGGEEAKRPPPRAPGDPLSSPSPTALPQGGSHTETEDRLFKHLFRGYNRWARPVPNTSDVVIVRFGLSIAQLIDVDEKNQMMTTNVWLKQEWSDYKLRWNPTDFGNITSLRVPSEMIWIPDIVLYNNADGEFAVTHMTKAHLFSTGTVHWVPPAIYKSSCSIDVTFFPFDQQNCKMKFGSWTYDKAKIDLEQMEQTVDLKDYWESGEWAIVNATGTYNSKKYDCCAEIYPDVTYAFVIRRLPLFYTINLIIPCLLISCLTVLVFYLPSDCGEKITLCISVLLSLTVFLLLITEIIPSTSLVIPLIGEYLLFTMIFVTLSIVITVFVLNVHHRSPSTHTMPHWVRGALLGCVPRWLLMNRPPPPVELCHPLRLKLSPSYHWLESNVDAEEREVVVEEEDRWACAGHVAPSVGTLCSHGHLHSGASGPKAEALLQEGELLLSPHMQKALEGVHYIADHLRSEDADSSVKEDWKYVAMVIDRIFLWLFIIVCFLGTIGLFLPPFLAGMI
Chain of bovine Gamma-Aminobutyric Acid Type A Receptor BDZ, alpha 1 site (GABARa1), GABRA1 (gene 780973) (P08219 whole entry, looked up): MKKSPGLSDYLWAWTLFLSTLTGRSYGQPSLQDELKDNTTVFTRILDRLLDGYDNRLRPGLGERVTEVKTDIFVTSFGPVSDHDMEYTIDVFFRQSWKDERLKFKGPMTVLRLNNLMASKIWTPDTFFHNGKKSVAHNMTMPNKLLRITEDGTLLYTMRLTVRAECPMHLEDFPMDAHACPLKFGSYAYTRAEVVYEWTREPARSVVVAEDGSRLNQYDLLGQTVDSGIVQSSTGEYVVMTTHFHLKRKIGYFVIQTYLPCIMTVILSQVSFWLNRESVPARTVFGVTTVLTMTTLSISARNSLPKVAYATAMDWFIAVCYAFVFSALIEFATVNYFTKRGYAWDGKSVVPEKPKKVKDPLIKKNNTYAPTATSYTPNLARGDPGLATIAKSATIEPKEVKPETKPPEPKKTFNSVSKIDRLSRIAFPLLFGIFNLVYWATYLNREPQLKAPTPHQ
Chain of rat Neonicotinoid receptor (NNR), Chrna7 (gene 25302) (Q05941 whole entry, looked up): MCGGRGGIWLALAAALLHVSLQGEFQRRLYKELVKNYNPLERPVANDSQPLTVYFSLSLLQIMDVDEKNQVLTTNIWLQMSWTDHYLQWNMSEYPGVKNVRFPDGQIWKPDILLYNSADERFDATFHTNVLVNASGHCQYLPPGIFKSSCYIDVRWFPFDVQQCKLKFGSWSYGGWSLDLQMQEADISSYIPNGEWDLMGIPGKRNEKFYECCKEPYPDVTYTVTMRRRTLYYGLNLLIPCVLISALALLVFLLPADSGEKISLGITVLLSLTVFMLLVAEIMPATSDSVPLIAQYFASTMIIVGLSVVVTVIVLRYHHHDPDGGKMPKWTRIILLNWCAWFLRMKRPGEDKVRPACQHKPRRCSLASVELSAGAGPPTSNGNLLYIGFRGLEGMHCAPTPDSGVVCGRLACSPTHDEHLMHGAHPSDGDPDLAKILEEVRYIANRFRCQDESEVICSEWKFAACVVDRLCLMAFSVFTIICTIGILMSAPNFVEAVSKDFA
Chain of rat Opioid Receptor, Non-selective Sodium (Na+) Binding, Oprm1 (gene 25601) (P33535 whole entry, looked up): as the sequence (P33535 whole entry, looked up) above
Chain of rat Gamma-Aminobutyric Acid Type B Receptor (GABBR), Gabbr1 (gene 81657) (Q9Z0U4 whole entry, looked up): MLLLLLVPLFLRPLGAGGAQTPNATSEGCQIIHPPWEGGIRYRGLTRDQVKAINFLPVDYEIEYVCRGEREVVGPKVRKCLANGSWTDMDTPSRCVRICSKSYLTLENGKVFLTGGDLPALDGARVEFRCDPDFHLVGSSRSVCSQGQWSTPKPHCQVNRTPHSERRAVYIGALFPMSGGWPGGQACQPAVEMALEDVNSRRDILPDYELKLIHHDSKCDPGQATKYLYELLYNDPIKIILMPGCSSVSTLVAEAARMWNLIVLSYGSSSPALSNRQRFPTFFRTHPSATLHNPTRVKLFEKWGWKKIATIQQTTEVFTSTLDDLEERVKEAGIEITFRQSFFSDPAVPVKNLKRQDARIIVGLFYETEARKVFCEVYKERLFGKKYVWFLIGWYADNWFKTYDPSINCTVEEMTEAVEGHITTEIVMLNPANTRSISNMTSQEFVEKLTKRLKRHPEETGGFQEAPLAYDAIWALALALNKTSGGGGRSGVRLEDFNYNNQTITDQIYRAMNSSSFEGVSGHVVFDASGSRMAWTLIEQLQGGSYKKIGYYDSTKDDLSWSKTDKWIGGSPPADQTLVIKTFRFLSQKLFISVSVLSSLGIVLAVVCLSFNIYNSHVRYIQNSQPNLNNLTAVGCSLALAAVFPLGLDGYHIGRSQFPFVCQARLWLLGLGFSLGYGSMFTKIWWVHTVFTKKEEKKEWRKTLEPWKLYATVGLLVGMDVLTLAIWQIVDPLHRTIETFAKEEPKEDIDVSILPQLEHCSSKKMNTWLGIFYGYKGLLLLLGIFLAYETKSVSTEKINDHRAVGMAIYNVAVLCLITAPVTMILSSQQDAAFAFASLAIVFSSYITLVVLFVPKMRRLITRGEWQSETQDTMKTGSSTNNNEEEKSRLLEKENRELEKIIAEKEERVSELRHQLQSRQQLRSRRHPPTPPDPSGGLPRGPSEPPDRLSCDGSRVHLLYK
Chain of rat Corticotropin Releasing Factor Receptor (CRF), Crhr1 (gene 58959) (P35353 whole entry, looked up): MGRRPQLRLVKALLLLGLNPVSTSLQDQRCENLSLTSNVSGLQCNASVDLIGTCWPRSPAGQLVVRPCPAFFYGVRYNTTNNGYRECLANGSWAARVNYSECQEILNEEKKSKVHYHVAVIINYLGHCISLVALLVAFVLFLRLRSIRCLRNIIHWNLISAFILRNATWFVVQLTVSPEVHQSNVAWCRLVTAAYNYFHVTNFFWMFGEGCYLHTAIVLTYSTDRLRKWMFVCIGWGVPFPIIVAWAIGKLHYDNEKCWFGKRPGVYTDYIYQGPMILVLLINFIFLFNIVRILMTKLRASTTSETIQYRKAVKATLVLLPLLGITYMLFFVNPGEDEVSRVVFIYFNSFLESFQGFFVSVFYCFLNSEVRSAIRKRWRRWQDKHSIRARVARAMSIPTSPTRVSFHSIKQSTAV
Chain of rat Somatostatin Receptor (SST), Sstr1 (gene 25033) (P28646 whole entry, looked up): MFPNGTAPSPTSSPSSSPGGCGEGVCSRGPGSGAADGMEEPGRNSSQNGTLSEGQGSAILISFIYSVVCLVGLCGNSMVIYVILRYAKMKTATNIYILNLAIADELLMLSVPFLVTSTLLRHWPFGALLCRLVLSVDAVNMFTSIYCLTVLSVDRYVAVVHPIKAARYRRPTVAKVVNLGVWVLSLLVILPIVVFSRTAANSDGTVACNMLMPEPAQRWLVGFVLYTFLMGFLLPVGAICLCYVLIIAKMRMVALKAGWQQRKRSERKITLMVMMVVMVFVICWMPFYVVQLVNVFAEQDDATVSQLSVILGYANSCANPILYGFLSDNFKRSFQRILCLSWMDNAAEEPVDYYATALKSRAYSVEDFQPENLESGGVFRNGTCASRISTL
Chain of rat Neurokinin-1 Receptor (NK1), Tacr1 (gene 24807) (P14600 whole entry, looked up): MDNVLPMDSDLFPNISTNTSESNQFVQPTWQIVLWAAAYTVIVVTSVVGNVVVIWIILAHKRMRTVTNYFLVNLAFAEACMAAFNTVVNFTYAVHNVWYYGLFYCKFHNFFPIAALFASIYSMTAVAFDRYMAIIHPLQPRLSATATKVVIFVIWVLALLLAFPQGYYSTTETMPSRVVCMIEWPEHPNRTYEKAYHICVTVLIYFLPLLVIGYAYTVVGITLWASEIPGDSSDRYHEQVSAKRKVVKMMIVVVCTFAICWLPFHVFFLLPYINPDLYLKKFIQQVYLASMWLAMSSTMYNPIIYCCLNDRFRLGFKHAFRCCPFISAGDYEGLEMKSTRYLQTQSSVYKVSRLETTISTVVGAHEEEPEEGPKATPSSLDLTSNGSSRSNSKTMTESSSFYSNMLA

Regarding `N#CN=C1SCCN1Cc1ccc(Cl)nc1`, the molecule was called inactive (in assay [1]; in the assay with Adra2b (gene 24174); in assay [4]). Besides, the AC50 in assay [2] is 4.45 µM (active); in assay [3], 5.39 µM (active).

As for `CS(=O)(=O)c1ccc(C(=O)C2C(=O)CCCC2=O)c([N+](=O)[O-])c1`, the molecule was classed as inactive in assay [5].

As for `CCNP(=S)(OC)O/C(C)=C/C(=O)OC(C)C` (stereo not given), the molecule was called inactive in assay [5] and in assay [6].

On to `CC(C)C1(C)N=C(c2ncccc2C(=O)O)NC1=O` (stereo not given), for which, in assay [7], the outcome was inactive.

With `CC(C)N1C(=O)c2ccccc2NS1(=O)=O`, the molecule was classed as inactive with NCBI gene 24521.

Turning to `CC(C)(C)C(=O)C(Oc1ccc(Cl)cc1)n1cncn1` (stereo not given), the outcome in assay [7] was inactive.

Take `Cc1ccc(N=CN(C)C=Nc2ccc(C)cc2C)c(C)c1`: in the assay with Adra2b (gene 24174), the AC50 was 0.779 µM (active). In addition, in assay [2], the result was inactive.

As for `CCOP(=O)(OCC)Oc1nc(Cl)c(Cl)cc1Cl`, the results for the AC50 in assay [8], in assay [9] and in assay [10] were 25 µM (active), 6.64 µM (active) and 11.1 µM (active), respectively.

As for `CC1(C)C(C(=O)OC(C#N)c2cccc(Oc3ccccc3)c2)C1(C)C` (stereo not given), in assay [4], the outcome was inactive.

As for `CCOc1cc(C(C)(C)C)ccc1C1COC(c2c(F)cccc2F)=N1` (stereo not given), the molecule was classed as inactive (in assay [10]; with NCBI gene 24521).

In the case of `CCCC(=NOCC)C1=C(O)CC(CC(C)SCC)CC1=O` (stereo not given), in assay [10], the call was inactive.

As for `CS(=O)(=O)c1cc(C(F)(F)F)ccc1C(=O)c1cnoc1C1CC1`, in [4], the molecule was classed as inactive.

For the molecule `CCCN(CC)CC1COC2(CCC(C(C)(C)C)CC2)O1` (stereo not given), the AC50 is 12.2 µM (active) in assay [11], 25 µM (active) with Adra2b (gene 24174), 13.8 µM (active) in assay [8] and 0.822 µM (active) in [7]. The molecule was called inactive in [10].

As for `CCOC(=O)C(C)OC(=O)c1cc(Oc2ccc(C(F)(F)F)cc2Cl)ccc1[N+](=O)[O-]` (stereo not given), the AC50 was 41.1 µM (active) in [9] and 25 µM (active) in [12].

On to `Nc1c(Cl)c(Cl)nc(C(=O)O)c1Cl`, for which the outcome in [13] was inactive.

In the case of `COC(=O)N(C(=O)N1CO[C@@]2(C(=O)OC)Cc3cc(Cl)ccc3C2=N1)c1ccc(OC(F)(F)F)cc1`, the call in assay [1] and in [3] was inactive.

In the case of `N#Cc1c[nH]cc1-c1cccc2c1OC(F)(F)O2`, the result in assay [14] and in assay [7] was inactive.

Turning to `CC1(C)C(C=C(Cl)Cl)C1C(=O)OC(C#N)c1cccc(Oc2ccccc2)c1` (stereo not given), the AC50 is 25 µM (active) in [2] and 9.51 µM (active) in assay [12].
